# PubChem BioAssay AID1159580 (chemical genetic matrix, 2015)
# Several values for one entry are separate records, joined by “and”; a condition that tells them apart may be missing. Identical values can stand only once. Screen size: about 5,500 compounds; about 2,000 (36%) were called active. Not shown: some 18% with an inconclusive outcome. This is one part of the list. Values without a mark were called inactive. Cut-off read from the data, not from the text of the source: active = normalized growth mostly below about 0.91 (no sharp cut-off); inconclusive = no clear call, values can overlap the other calls; inactive = mostly above about 0.92.
# Assay: chemical genetic growth profiling, strain panel (AID 1159580);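 note: tested at 20 µM; growth read once vehicle control cultures reached saturation at 30 °C; 1 = growth at the plate median or of vehicle wells; lower values mean less growth of the strain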
# Conditions: S. cerevisiae deletion strains, growth OD
smiles,measurement,setting,value
COC(=O)c1c(C)cc(OC)cc1O,normalized growth,"locus YAL013W, strain DEP1, stronger effect = lower value",1.02
same,normalized growth,"locus YAL021C, strain ccr4, stronger effect = lower value",1.02
same,normalized growth,"locus YAL026C, strain drs2, stronger effect = lower value",0.984
same,normalized growth,"locus YAL030W, strain snc1, stronger effect = lower value",0.971
same,normalized growth,"locus YBL061C, strain skt5, stronger effect = lower value",0.988
same,normalized growth,"locus YBR009C, strain hhf1, stronger effect = lower value",0.978
same,normalized growth,"locus YBR021W, strain FUR4, stronger effect = lower value",1.02
same,normalized growth,"locus YBR023C, strain chs3, stronger effect = lower value",0.973
same,normalized growth,"locus YBR171W, strain sec66, stronger effect = lower value",0.961
same,normalized growth,"locus YBR229C, strain ROT2, stronger effect = lower value",0.996
same,normalized growth,"locus YBR231C, strain swc5, stronger effect = lower value",0.978
same,normalized growth,"locus YBR279W, strain paf1, stronger effect = lower value",0.988
same,normalized growth,"locus YCL011C, strain gbp2, stronger effect = lower value",0.969
same,normalized growth,"locus YCL016C, strain dcc1, stronger effect = lower value",0.966
same,normalized growth,"locus YCL029C, strain bik1, stronger effect = lower value",0.976
same,normalized growth,"locus YCL069W, strain vba3, stronger effect = lower value",0.989
same,normalized growth,"locus YCR088W, strain abp1, stronger effect = lower value",0.971
same,normalized growth,"locus YDL005C, strain med2, stronger effect = lower value",0.985
same,normalized growth,"locus YDL035C, strain GPR1, stronger effect = lower value",1
same,normalized growth,"locus YDL040C, strain nat1, stronger effect = lower value",0.98
same,normalized growth,"locus YDL074C, strain BRE1, stronger effect = lower value",1.02
same,normalized growth,"locus YDL101C, strain DUN1, stronger effect = lower value",1
same,normalized growth,"locus YDL134C, strain PPH21, stronger effect = lower value",1
same,normalized growth,"locus YDL185W, strain tfp1, stronger effect = lower value",0.987
same,normalized growth,"locus YDL192W, strain arf1, stronger effect = lower value",0.985
same,normalized growth,"locus YDR001C, strain nth1, stronger effect = lower value",0.983
same,normalized growth,"locus YDR069C, strain doa4, stronger effect = lower value",0.98
same,normalized growth,"locus YDR101C, strain arx1, stronger effect = lower value",0.954
same,normalized growth,"locus YDR137W, strain rgp1, stronger effect = lower value",1.01
same,normalized growth,"locus YDR150W, strain NUM1, stronger effect = lower value",0.989
same,normalized growth,"locus YDR159W, strain sac3, stronger effect = lower value",0.953
same,normalized growth,"locus YDR162C, strain NBP2, stronger effect = lower value",0.997
same,normalized growth,"locus YDR195W, strain ref2",1.03
same,normalized growth,"locus YDR297W, strain sur2, stronger effect = lower value",0.984
same,normalized growth,"locus YDR318W, strain mcm21, stronger effect = lower value",0.962
same,normalized growth,"locus YDR334W, strain swr1, stronger effect = lower value",0.984
same,normalized growth,"locus YDR335W, strain msn5, stronger effect = lower value",0.994
same,normalized growth,"locus YDR388W, stronger effect = lower value",0.986
same,normalized growth,"locus YDR392W, strain spt3, stronger effect = lower value",0.913
same,normalized growth,"locus YDR502C, strain sam2, stronger effect = lower value",0.962
same,normalized growth,"locus YEL003W, strain gim4, stronger effect = lower value",0.975
same,normalized growth,"locus YEL037C, strain rad23, stronger effect = lower value",0.991
same,normalized growth,"locus YEL061C, strain CIN8 (second series), stronger effect = lower value",0.98
same,normalized growth,"locus YEL061C, strain CIN8, stronger effect = lower value",0.989
same,normalized growth,"locus YER015W, strain faa2, stronger effect = lower value",0.98
same,normalized growth,"locus YER016W, strain bim1, stronger effect = lower value",0.984
same,normalized growth,"locus YER110C, stronger effect = lower value",0.947
same,normalized growth,"locus YER111C, strain swi4, stronger effect = lower value",0.966
same,normalized growth,"locus YER155C, strain BEM2 (second series), stronger effect = lower value",0.858 (active)
same,normalized growth,"locus YER155C, strain BEM2, stronger effect = lower value",0.994
same,normalized growth,"locus YER167W, strain BCK2, stronger effect = lower value",0.993
same,normalized growth,"locus YFR010W, strain ubp6, stronger effect = lower value",0.992
same,normalized growth,"locus YGL078C, strain dbp3, stronger effect = lower value",0.993
same,normalized growth,"locus YGL086W, strain mad1, stronger effect = lower value",0.988
same,normalized growth,"locus YGL167C, strain pmr1, stronger effect = lower value",0.977
same,normalized growth,"locus YGL173C, strain kem1, stronger effect = lower value",0.971
same,normalized growth,"locus YGL227W, strain vid30, stronger effect = lower value",0.969
same,normalized growth,"locus YGL240W, strain doc1, stronger effect = lower value",0.938
same,normalized growth,"locus YGL248W, strain PDE1, stronger effect = lower value",0.997
same,normalized growth,"locus YGL253W, strain hxk2, stronger effect = lower value",0.979
same,normalized growth,"locus YGR078C, strain PAC10, stronger effect = lower value",0.984
same,normalized growth,"locus YGR135W, strain pre9, stronger effect = lower value",0.962
same,normalized growth,"locus YGR229C, strain SMI1, stronger effect = lower value",1.03
same,normalized growth,"locus YGR252W, strain gcn5, stronger effect = lower value",1.02
same,normalized growth,"locus YHR013C, strain ard1, stronger effect = lower value",1.02
same,normalized growth,"locus YHR027C, strain rpn1, stronger effect = lower value",0.997
same,normalized growth,"locus YHR030C, strain SLT2, stronger effect = lower value",0.993 and 1.04
same,normalized growth,"locus YHR079C, strain IRE1 (second series), stronger effect = lower value",0.961
same,normalized growth,"locus YHR079C, strain IRE1, stronger effect = lower value",1.02
same,normalized growth,"locus YHR094C, strain hxt1, stronger effect = lower value",0.99
same,normalized growth,"locus YHR129C, strain ARP1, stronger effect = lower value",0.999
same,normalized growth,"locus YHR142W, strain chs7, stronger effect = lower value",0.954
same,normalized growth,"locus YHR200W, strain rpn10, stronger effect = lower value",0.965
same,normalized growth,"locus YIL066C, strain RNR3, stronger effect = lower value",1
same,normalized growth,"locus YIL073C, strain SPO22, stronger effect = lower value",0.991
same,normalized growth,"locus YIL125W, strain kgd1, stronger effect = lower value",0.984
same,normalized growth,"locus YIR030C, strain dcg1, stronger effect = lower value",0.972
same,normalized growth,"locus YJL092W, strain hpr5, stronger effect = lower value",0.978
same,normalized growth,"locus YJL095W, strain BCK1 (second series), stronger effect = lower value",0.996
same,normalized growth,"locus YJL095W, strain BCK1, stronger effect = lower value",0.971 and 1.02
same,normalized growth,"locus YJL115W, strain asf1, stronger effect = lower value",0.987
same,normalized growth,"locus YJL129C, strain trk1, stronger effect = lower value",0.965
same,normalized growth,"locus YJL134W, strain LCB3, stronger effect = lower value",0.999
same,normalized growth,"locus YJL154C, strain vps35, stronger effect = lower value",0.98
same,normalized growth,"locus YJL164C, strain tpk1, stronger effect = lower value",0.969
same,normalized growth,"locus YJL166W, strain qcr8, stronger effect = lower value",0.972
same,normalized growth,"locus YJL168C, strain set2, stronger effect = lower value",0.986
same,normalized growth,"locus YJL187C, strain SWE1 (second series), stronger effect = lower value",0.998
same,normalized growth,"locus YJL187C, strain SWE1, stronger effect = lower value",0.982
same,normalized growth,"locus YJR043C, strain POL32, stronger effect = lower value",0.966
same,normalized growth,"locus YJR066W, strain TOR1, stronger effect = lower value",0.965
